# Assay results from PubChem BioAssay (EPA / NIEHS).
# The source made the active and inactive calls. Rule for the calls: active = hit-call score of the fitted dose curve at least 0.9, where 1 is the maximum; inactive = score below 0.9.
# Assays:
# [1] = read-out: Thrombomodulin, THBD (gene 7056); experiment: BSK_CASM3C_Thrombomodulin: BioMAP Diversity Plus: CASM3C Assay for Thrombomodulin Biomarker Activity (AID 2283051); details: primary human coronary artery smooth muscle cells; actives raise or lower the signal;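 note: thrombomodulin protein level measured by ELISA 24 h after dosing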
# [2] = read-out: Tissue Factor, F3 (gene 2152); experiment: BSK_CASM3C_TissueFactor: BioMAP Diversity Plus: CASM3C Assay for Tissue Factor Biomarker Activity (AID 2283052); details: primary human coronary artery smooth muscle cells; actives raise or lower the signal;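 note: cell surface tissue factor protein level read by ELISA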
# [3] = read-out: Interferon-gamma inducible Protein 10 (IP10), CXCL10 (gene 3627); experiment: BSK_hDFCGF_IP10: BioMAP Diversity Plus: hDFCGF Assay for Interferon-gamma inducible Protein 10 (IP10) Biomarker Activity (AID 2283053); details: primary human foreskin fibroblasts; actives raise or lower the signal
# Outline: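 Chemical-treated human skin fibroblasts (primary) were sampled at 24 h for IP-10 by ELISA. Both increases and decreases relative to DMSO were scored.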
# [4] = read-out: Urokinase-type plasminogen activator receptor (uPAR), PLAUR (gene 5329); experiment: BSK_CASM3C_uPAR: BioMAP Diversity Plus: CASM3C Assay for Urokinase-type plasminogen activator receptor (uPAR) Biomarker Activity (AID 2283054); details: primary human coronary artery smooth muscle cells; actives raise or lower the signal;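 note: cell-surface uPAR protein level quantified by ELISA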
# [5] = read-out: Vascular cell adhesion molecule 1 (VCAM1), VCAM1 (gene 7412); experiment: BSK_CASM3C_VCAM1: BioMAP Diversity Plus: CASM3C Assay for Vascular cell adhesion molecule 1 (VCAM1) Biomarker Activity (AID 2283055); details: primary human coronary artery smooth muscle cells; actives raise or lower the signal;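 note: VCAM-1 protein level quantified by ELISA on the cells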
# [6] = read-out: Collagen III, COL3A1 (gene 1281); experiment: BSK_hDFCGF_CollagenIII: BioMAP Diversity Plus: hDFCGF Assay for Collagen III Biomarker Activity (AID 2283056); details: primary human foreskin fibroblasts; actives raise or lower the signal
# Outline: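 Cells: human foreskin fibroblasts, primary. Dosing followed by 24 h incubation, then ELISA for collagen III. Both increases and decreases scored relative to DMSO.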
# [7] = read-out: Epidermal growth factor receptor (EGFR), EGFR (gene 1956); experiment: BSK_hDFCGF_EGFR: BioMAP Diversity Plus: hDFCGF Assay for Epidermal growth factor receptor (EGFR) Biomarker Activity (AID 2283057); details: primary human foreskin fibroblasts; actives raise or lower the signal
# Outline: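 Cell-based multiplexed assay in primary human foreskin fibroblasts. EGFR is read by ELISA 24 h after treatment and compared with DMSO controls.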
# [8] = read-out: Interleukin-8 (IL8), CXCL8 (gene 3576); experiment: BSK_hDFCGF_IL8: BioMAP Diversity Plus: hDFCGF Assay for Interleukin-8 (IL8) Biomarker Activity (AID 2283058); details: primary human foreskin fibroblasts; actives raise or lower the signal
# Outline: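 IL-8 levels from compound-treated primary human fibroblasts were read by ELISA at 24 h, with DMSO serving as baseline for bidirectional fitting.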
# [9] = BSK_hDFCGF_Proliferation: Cell Proliferation Assessment in the BioMAP Diversity Plus: hDFCGF Assay (AID 2283059); details: primary human foreskin fibroblasts;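 note: curves fitted for both rise and fall of signal versus DMSO baseline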
# Outline: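 This proliferation readout used SRB total-protein staining of human foreskin fibroblasts […], normalized to DMSO with bidirectional curve fitting.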
# [10] = read-out: Macrophage colony-stimulating factor (MCSF), CSF1 (gene 1435); experiment: BSK_hDFCGF_MCSF: BioMAP Diversity Plus: hDFCGF Assay for Macrophage colony-stimulating factor (MCSF) Biomarker Activity (AID 2283060); details: primary human foreskin fibroblasts; actives raise or lower the signal
# Outline: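 M-CSF levels, determined by ELISA, are taken at 24 h after dosing human skin fibroblasts. Responses in either direction are fitted with DMSO serving as the baseline.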
# [11] = read-out: Monokine induced gamma interferon (MIG), CXCL9 (gene 4283); experiment: BSK_hDFCGF_MIG: BioMAP Diversity Plus: hDFCGF Assay for Monokine induced gamma interferon (MIG) Biomarker Activity (AID 2283063); details: primary human foreskin fibroblasts; actives raise or lower the signal
# Outline: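 MIG signal, determined by ELISA, reflects 24 h chemical exposure of human skin primary fibroblasts. DMSO serves as negative control and baseline.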
# [12] = read-out: Matrix Metallopeptidase 1 (MMP1), MMP1 (gene 4312); experiment: BSK_hDFCGF_MMP1: BioMAP Diversity Plus: hDFCGF Assay for Matrix Metallopeptidase 1 (MMP1) Biomarker Activity (AID 2283064); details: primary human foreskin fibroblasts; actives raise or lower the signal
# Outline: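 MMP1 levels quantified by ELISA 24 h after dosing human dermal fibroblast cultures, with parallel SRB total-protein staining for overt cytotoxicity. Data fitted in both directions against DMSO baseline.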
# [13] = read-out: Vascular cell adhesion molecule 1 (VCAM1), VCAM1 (gene 7412); experiment: BSK_hDFCGF_VCAM1: BioMAP Diversity Plus: hDFCGF Assay for Vascular cell adhesion molecule 1 (VCAM1) Biomarker Activity (AID 2283065); details: primary human foreskin fibroblasts; actives raise or lower the signal;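 for AC50: VCAM-1 protein level quantified by ELISA after 24 h chemical exposure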
# Outline: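 Cells are dosed, cultured for 24 h, then VCAM-1 is quantified by ELISA; signal increases and decreases are both fitted relative to DMSO.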
# [14] = read-out: Plasminogen activator inhibitor-1 (PAI1), SERPINE1 (gene 5054); experiment: BSK_hDFCGF_PAI1: BioMAP Diversity Plus: hDFCGF Assay for Plasminogen activator inhibitor-1 (PAI1) Biomarker Activity (AID 2283066); details: primary human foreskin fibroblasts; actives raise or lower the signal
# Outline: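 Human skin fibroblast cultures receive chemical for 24 h before PAI-1 is measured by ELISA; signal changes are fitted bidirectionally against DMSO-treated wells.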
# [15] = read-out: Intercellular Adhesion Molecule 1 (ICAM1), ICAM1 (gene 3383); experiment: BSK_KF3CT_ICAM1: BioMAP Diversity Plus: KF3CT Assay for Intercellular Adhesion Molecule 1 (ICAM1) Biomarker Activity (AID 2283067); details: primary human keratinocytes with fibroblasts; actives raise or lower the signal
# Outline: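 Dose the keratinocyte/fibroblast co-culture, wait 24 h, measure ICAM-1 by ELISA, then fit increases or decreases against DMSO. Cytotoxicity is checked in parallel cultures by SRB total-protein staining.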
# [16] = read-out: Interferon-gamma inducible Protein 10 (IP10), CXCL10 (gene 3627); experiment: BSK_KF3CT_IP10: BioMAP Diversity Plus: KF3CT Assay for Interferon-gamma inducible Protein 10 (IP10) Biomarker Activity (AID 2283068); details: primary human keratinocytes with fibroblasts; actives raise or lower the signal
# Outline: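 Signal is secreted/surface IP-10 by ELISA in a human primary skin co-culture of keratinocytes and foreskin fibroblasts, taken 24 h post-dosing; DMSO served as negative control.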
# [17] = BSK_KF3CT_SRB: Viability Assessment in the BioMAP Diversity Plus: KF3CT Assay (AID 2283069); details: primary human keratinocytes with fibroblasts;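 note: total protein by sulforhodamine B staining as a cytotoxicity measure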
# Outline: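 Cytotoxicity was gauged by SRB staining (0.1% SRB, 10% TCA fixation, 560 nm) of parallel cultures at 24 h. The cells were primary human skin keratinocytes co-cultured with fibroblasts, and activity was fitted in both directions against DMSO.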
# [18] = read-out: Interleukin-1 alpha (IL1a), IL1A (gene 3552); experiment: BSK_KF3CT_IL1a: BioMAP Diversity Plus: KF3CT Assay for Interleukin-1 alpha (IL1a) Biomarker Activity (AID 2283070); details: primary human keratinocytes with fibroblasts; actives raise or lower the signal
# Outline: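 IL-1a was detected by ELISA 24 h after chemical treatment of a co-culture of human skin keratinocytes and foreskin fibroblasts. Gain or loss of signal was fitted against the DMSO baseline.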
compound,measurement,setting,value
NCCNCCN,outcome,[1],inactive
same,outcome,[2],inactive
same,outcome,[3],inactive
same,outcome,[4],inactive
same,outcome,[5],inactive
same,outcome,[6],inactive
same,outcome,[7],inactive
same,outcome,[8],inactive
same,outcome,[9],inactive
same,outcome,[10],inactive
same,outcome,[11],inactive
same,outcome,[12],inactive
same,outcome,[13],inactive
same,outcome,[14],inactive
same,outcome,[15],inactive
same,outcome,[16],inactive
same,outcome,[17],inactive
same,outcome,[18],inactive
CCCCC(CC)COCCC#N (stereo not drawn),outcome,[1],inactive
same,outcome,[2],inactive
same,AC50,[3],20 µM (active)
same,outcome,[4],inactive
same,outcome,[5],inactive
same,AC50,[6],24.1 µM (active)
same,outcome,[7],inactive
same,outcome,[8],inactive
same,AC50,[9],11.1 µM (active)
same,outcome,[10],inactive
same,outcome,[11],inactive
same,outcome,[12],inactive
same,AC50,[13],7.05 µM (active)
same,outcome,[14],inactive
same,outcome,[15],inactive
same,AC50,[16],5.08 µM (active)
same,outcome,[17],inactive
same,outcome,[18],inactive
CCCCCCCCCC=O,outcome,[1],inactive
same,outcome,[2],inactive
same,outcome,[3],inactive
same,outcome,[4],inactive
same,outcome,[5],inactive
same,outcome,[6],inactive
same,outcome,[7],inactive
same,outcome,[8],inactive
same,outcome,[9],inactive
same,outcome,[10],inactive
same,outcome,[11],inactive
same,outcome,[12],inactive
same,outcome,[13],inactive
same,outcome,[14],inactive
same,outcome,[15],inactive
same,AC50,[16],11.9 µM (active)
same,outcome,[17],inactive
same,outcome,[18],inactive
Cc1ccc(Nc2ccc(O)c3c2C(=O)c2ccccc2C3=O)cc1,outcome,[1],inactive
same,outcome,[2],inactive
same,outcome,[3],inactive
same,outcome,[4],inactive
same,outcome,[5],inactive
same,outcome,[6],inactive
same,outcome,[7],inactive
same,outcome,[8],inactive
same,AC50,[9],2.4 µM (active)
same,outcome,[10],inactive
same,outcome,[11],inactive
same,outcome,[12],inactive
same,outcome,[13],inactive
same,AC50,[14],1.61 µM (active)
same,outcome,[15],inactive
same,outcome,[16],inactive
same,outcome,[17],inactive
same,outcome,[18],inactive
CCCCCCCCCCCCCCCCCC(=O)OCC(CC)CCCC (stereo not drawn),outcome,[1],inactive
same,outcome,[2],inactive
same,outcome,[3],inactive
same,outcome,[4],inactive
same,outcome,[5],inactive
same,outcome,[6],inactive
same,outcome,[7],inactive
same,outcome,[8],inactive
same,outcome,[9],inactive
same,outcome,[10],inactive
same,outcome,[11],inactive
same,outcome,[12],inactive
same,outcome,[13],inactive
same,outcome,[14],inactive
same,outcome,[15],inactive
same,outcome,[16],inactive
same,outcome,[17],inactive
same,outcome,[18],inactive
CC(=O)OCCC(C)CC(C)(C)C (stereo not drawn),outcome,[1],inactive
same,outcome,[2],inactive
same,outcome,[3],inactive
same,outcome,[4],inactive
same,outcome,[5],inactive
same,outcome,[6],inactive
same,outcome,[7],inactive
same,outcome,[8],inactive
same,outcome,[9],inactive
same,outcome,[10],inactive
same,outcome,[11],inactive
same,outcome,[12],inactive
same,outcome,[13],inactive
same,outcome,[14],inactive
same,outcome,[15],inactive
same,outcome,[16],inactive
same,outcome,[17],inactive
same,outcome,[18],inactive
